Common to all, as to assay: protein-binding microarray (PBM); PBM: ~300 nM protein, 6 mM HEPES pH 7.8, 80 mM KCl, 0.5 mM EDTA, 0.5 mM EGTA, 6% glycerol, 35 ng/ul poly-dIdC, 1% milk, 1 h, room temperature; Ap Aiptasia and Nv Nematostella (sea anemones) / Co Capsaspora / Aq Amphimedon (sponge) / Dm Drosophila / Hu human; RHD is the Rel homology domain; high values mean tight binding
What all share (conditions): dsDNA, one strand shown

One assay has as its target T1, GST-Ap-NF-kB RHD (Exaiptasia pallida (Aiptasia), UniProt A0A913YAJ5 2-422).
T1 sequence: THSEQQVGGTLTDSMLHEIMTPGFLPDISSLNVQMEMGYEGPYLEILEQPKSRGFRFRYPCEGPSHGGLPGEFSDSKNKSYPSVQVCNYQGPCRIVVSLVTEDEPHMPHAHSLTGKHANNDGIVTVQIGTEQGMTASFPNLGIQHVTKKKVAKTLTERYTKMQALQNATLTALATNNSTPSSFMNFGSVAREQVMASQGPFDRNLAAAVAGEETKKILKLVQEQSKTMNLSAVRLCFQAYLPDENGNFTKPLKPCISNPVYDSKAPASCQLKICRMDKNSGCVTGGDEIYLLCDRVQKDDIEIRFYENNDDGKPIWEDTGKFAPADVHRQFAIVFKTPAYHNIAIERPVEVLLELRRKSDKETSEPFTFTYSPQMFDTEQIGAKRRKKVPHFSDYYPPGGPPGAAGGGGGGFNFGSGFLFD

The target in assay [1] is T2, GST-Nv-NF-kB (Cys allele) (Nematostella vectensis, UniProt E5G601 2-411).
T2 sequence: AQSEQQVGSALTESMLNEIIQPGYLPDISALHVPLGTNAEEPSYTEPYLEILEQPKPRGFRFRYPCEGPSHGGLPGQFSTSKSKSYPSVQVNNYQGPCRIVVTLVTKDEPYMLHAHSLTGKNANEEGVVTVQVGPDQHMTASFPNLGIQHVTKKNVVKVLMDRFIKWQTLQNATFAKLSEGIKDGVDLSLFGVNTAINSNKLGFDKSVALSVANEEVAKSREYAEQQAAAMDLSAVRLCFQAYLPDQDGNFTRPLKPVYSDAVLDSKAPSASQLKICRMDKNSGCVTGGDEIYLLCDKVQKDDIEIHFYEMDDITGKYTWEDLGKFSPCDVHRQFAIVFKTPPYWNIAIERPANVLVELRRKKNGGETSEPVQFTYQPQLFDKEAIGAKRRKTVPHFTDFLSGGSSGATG

For assay [2], the target named is T3, GST-Nv-NF-kB (Ser allele) (Nematostella vectensis, UniProt A7UNT2 2-411).
T3 sequence: T2 sequence with Q21R, C66S, S207N, E215Q, V217A, E225K, A268E, D399E

The next assay addresses T4, GST-Co-NF-kB (Capsaspora owczarzaki, UniProt F1ARL5 200-546).
T4 sequence: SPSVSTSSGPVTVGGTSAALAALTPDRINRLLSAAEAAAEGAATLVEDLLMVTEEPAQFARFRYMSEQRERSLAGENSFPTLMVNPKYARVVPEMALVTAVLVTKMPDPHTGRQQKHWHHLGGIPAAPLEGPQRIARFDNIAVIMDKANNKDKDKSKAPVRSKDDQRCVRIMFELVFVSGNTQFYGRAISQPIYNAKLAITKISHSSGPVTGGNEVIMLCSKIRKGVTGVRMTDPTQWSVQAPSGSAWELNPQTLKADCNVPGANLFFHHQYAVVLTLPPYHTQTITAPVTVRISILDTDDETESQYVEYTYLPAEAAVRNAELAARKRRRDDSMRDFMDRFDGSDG

The target of a further assay is T5, GST-Dm-Relish (Drosophila melanogaster, UniProt Q94527 99-473).
T5 sequence: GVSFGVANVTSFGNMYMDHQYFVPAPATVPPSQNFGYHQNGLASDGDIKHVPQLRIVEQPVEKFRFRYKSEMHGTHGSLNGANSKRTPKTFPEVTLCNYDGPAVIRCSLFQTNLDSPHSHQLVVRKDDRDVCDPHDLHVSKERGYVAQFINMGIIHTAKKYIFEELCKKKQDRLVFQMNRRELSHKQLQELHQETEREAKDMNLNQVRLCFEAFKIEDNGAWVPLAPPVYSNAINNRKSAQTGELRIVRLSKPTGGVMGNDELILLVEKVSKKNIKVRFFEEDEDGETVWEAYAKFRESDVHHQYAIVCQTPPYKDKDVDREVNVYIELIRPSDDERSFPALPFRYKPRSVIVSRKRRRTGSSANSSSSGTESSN

For another assay, the target named is T6, GST-Aq-NF-kB (Amphimedon queenslandica, UniProt A9Y5G7 2-389).
T6 sequence: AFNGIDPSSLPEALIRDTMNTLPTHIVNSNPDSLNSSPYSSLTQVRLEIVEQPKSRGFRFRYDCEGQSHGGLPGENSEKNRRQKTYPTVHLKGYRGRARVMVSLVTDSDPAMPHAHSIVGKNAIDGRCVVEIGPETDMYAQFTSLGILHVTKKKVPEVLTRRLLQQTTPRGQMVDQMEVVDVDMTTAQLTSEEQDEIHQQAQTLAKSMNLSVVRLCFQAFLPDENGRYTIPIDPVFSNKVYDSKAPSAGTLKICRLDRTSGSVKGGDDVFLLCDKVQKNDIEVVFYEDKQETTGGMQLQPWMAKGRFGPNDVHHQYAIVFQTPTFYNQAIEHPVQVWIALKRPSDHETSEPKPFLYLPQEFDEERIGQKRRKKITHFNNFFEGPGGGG

The next assay addresses GST-Hu-p50 (Homo sapiens, UniProt P19838 7-356).

Residue numbers refer to the chain shown, from its start.

Chain of GST-Hu-p50 (P19838 7-356): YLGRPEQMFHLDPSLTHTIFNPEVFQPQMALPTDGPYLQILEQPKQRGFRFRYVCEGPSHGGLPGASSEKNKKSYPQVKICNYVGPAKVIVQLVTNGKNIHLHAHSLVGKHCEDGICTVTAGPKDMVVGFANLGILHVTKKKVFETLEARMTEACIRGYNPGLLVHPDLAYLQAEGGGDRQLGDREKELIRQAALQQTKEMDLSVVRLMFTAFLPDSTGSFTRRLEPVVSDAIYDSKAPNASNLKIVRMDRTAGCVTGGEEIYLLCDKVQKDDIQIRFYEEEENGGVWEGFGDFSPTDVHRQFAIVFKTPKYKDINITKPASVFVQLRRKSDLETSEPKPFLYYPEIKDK

Regarding “CCGATTAACATCAGGGGGAAGAATGATGTTAATCGGGTCTTGATTCGCTTGACGCTGCTG”, the binding signal was found to be 5.11 z-score with GST-Ap-NF-kB RHD; 6.3 z-score in assay [1]; 6.8 z-score in assay [2]; 9.93 z-score with GST-Co-NF-kB; 4.78 z-score with GST-Dm-Relish; 4.87 z-score in the assay with GST-Aq-NF-kB. The sequence further registered a binding signal with GST-Hu-p50 of 5.86 z-score.
As to “CCGATTAACATCACGGGGAAACCTGATGTTAATCGGGTCTTGATTCGCTTGACGCTGCTG”, the binding signal in the assay with GST-Ap-NF-kB RHD was 7.51 z-score; in assay [1], 7.32 z-score; in assay [2] it was 9.2 z-score; in the assay with GST-Co-NF-kB, 8.87 z-score; in the assay with GST-Dm-Relish, 7.04 z-score; with GST-Aq-NF-kB it was 6.23 z-score. The same sequence showed a binding signal with GST-Hu-p50 of 5.72 z-score.
Turning to “CCGATTAACATCAGGGGGGAAAATGATGTTAATCGGGTCTTGATTCGCTTGACGCTGCTG”, the binding signal with GST-Ap-NF-kB RHD is 7.23 z-score; in assay [1], 6.13 z-score; in assay [2], 8.77 z-score; in the assay with GST-Co-NF-kB it was 11.5 z-score; with GST-Dm-Relish, 4.99 z-score; in the assay with GST-Aq-NF-kB, 6.28 z-score. In the assay with GST-Hu-p50, this sequence registered a binding signal of 7.08 z-score.
Turning to “CCGATTAACATCAGGATTCTCCCTGATGTTAATCGGGTCTTGATTCGCTTGACGCTGCTG”, the binding signal worked out at 3.03 z-score with GST-Ap-NF-kB RHD; 4.71 z-score in assay [1]; 3.05 z-score in assay [2]; 1.79 z-score with GST-Co-NF-kB; 1.49 z-score in the assay with GST-Dm-Relish; 6.5 z-score in the assay with GST-Aq-NF-kB. Besides, in the assay with GST-Hu-p50, the binding signal was found to be 3.33 z-score.
With “CCGATTAACATCAAATATTCCCTTGATGTTAATCGGGTCTTGATTCGCTTGACGCTGCTG”, the binding signal was found to be 5.14 z-score with GST-Ap-NF-kB RHD; 6.37 z-score in assay [1]; 6.41 z-score in assay [2]; 3.47 z-score in the assay with GST-Co-NF-kB; 3.18 z-score with GST-Dm-Relish; 5.56 z-score with GST-Aq-NF-kB. In the assay with GST-Hu-p50, this sequence had a binding signal of 4.16 z-score.
Take “CCGATTAACATCAATATTCCCCATGATGTTAATCGGGTCTTGATTCGCTTGACGCTGCTG”: the binding signal in the assay with GST-Ap-NF-kB RHD was found to be 7.4 z-score; in assay [1], 8.39 z-score; in assay [2], 8.19 z-score; in the assay with GST-Co-NF-kB it was 8.46 z-score; with GST-Dm-Relish, 3.77 z-score; with GST-Aq-NF-kB it was 5.97 z-score. In addition, in the assay with GST-Hu-p50, the binding signal is 5.88 z-score.
“CCGATTAACATCACTTTTCCCCCTGATGTTAATCGGGTCTTGATTCGCTTGACGCTGCTG”: the binding signal came to 6.53 z-score with GST-Ap-NF-kB RHD; 7.4 z-score in assay [1]; 8.95 z-score in assay [2]; 10.8 z-score with GST-Co-NF-kB; 3.73 z-score with GST-Dm-Relish; 5.27 z-score with GST-Aq-NF-kB. The sequence also displayed a binding signal with GST-Hu-p50 of 6.51 z-score.
Regarding “CCGATTAACATCAATCTCCCCCATGATGTTAATCGGGTCTTGATTCGCTTGACGCTGCTG”, the binding signal with GST-Ap-NF-kB RHD was determined as 6.53 z-score; in assay [1] it was 4.32 z-score; in assay [2], 6.24 z-score; with GST-Co-NF-kB, 8.65 z-score; with GST-Dm-Relish it was 2.05 z-score; with GST-Aq-NF-kB, 3.51 z-score. In the assay with GST-Hu-p50, this sequence gave a binding signal of 5.94 z-score.
Take “CCGATTAACATCAGGGGAGGTTATGATGTTAATCGGGTCTTGATTCGCTTGACGCTGCTG”: the binding signal with GST-Ap-NF-kB RHD amounted to 4.62 z-score; in assay [1] it was 3.22 z-score; in assay [2] it was 4.77 z-score; with GST-Co-NF-kB, 4.52 z-score; with GST-Dm-Relish it was 1.82 z-score; with GST-Aq-NF-kB it was 3.84 z-score. The binding signal with GST-Hu-p50 was found to be 3.74 z-score.

For the origin of these results see publication PMC5700166.
